Inconclusive results are not listed. A call without a number means that no potency is given here. The source made the active and inactive calls. Calls come from the whole dose curve; as a rule, active = well fitted activation curve with a large enough effect in the repeat runs; inconclusive = weak or mixed curves; inactive = no such curve, though single readings can be large or run the other way.
These compounds were tested against Nuclear receptor subfamily 1 group I member 2 (Homo sapiens) (UniProt O75469) (assay: Human pregnane X receptor (PXR) small molecule agonists, qHTS assay (AID 1346982; note: nearly all actives have a fitted effect of over 35% in size)). Conditions: PXR-Luc HepG2, CYP3A4 luciferase reporter, 24 h; series mostly up to 92.4 µM.
Text: National Center for Advancing Translational Sciences [NCATS]
NIH Chemical Genomics Center [NCGC]
U.S. Environmental Protection Agency [EPA]
National Institutes of Environmental Health Sciences [NIEHS]
National Toxicology Program [NTP]
The human pregnane X receptor (hPXR) regulates the expression of several drug metabolizing enzymes and induction of these proteins is a major mechanism for developing drug resistance in cancer. One such key enzyme catalyzing the drug metabolism is cytochrome P450 3A4 (CYP3A4). Changes in CYP3A4 expression affect drug metabolism, thereby reducing the therapeutic efficacy and altering toxicological response to a drug and which finally causes adverse drug interaction. To screen Tox21 libraries for compounds that activate hPXR-mediated CYP3A4 gene expression, PXR-Luc HepG2 cells were used.
PXR-Luc HepG2 cells were dispensed at 2,000 per well in 5uL of assay medium containing 5% charcoal-stripped FBS into white solid bottom 1536-well plates (Corning Life Sciences, Corning, NY) using a Multidrop Combi (Thermo Scientific, Waltham, MA) dispenser. The assay plates were incubated at 37 C and 5% CO2 for 5hr, and then 23nL of compounds dissolved in DMSO and positive control were transferred using a Pintool station (Wako, San Diego, CA). The assay plates were incubated at 37C and 5% CO2 for 24hr. For luciferase read, 4uL of ONE-Glo reagent (Promega Corporation, Madison, WI) was added to each well of the assay plates using Flying Reagent Dispenser (FRD, Aurora Discovery, San Diego, CA) and incubated the assay plates at room temperature for 30min. The luminescence signal was quantified using a ViewLux plate reader (Perkin Elmer, Shelton, CT).
Potency is the fitted concentration of half-maximal effect.

Nuclear receptor subfamily 1 group I member 2 (Homo sapiens), sequence (O75469 whole entry, looked up): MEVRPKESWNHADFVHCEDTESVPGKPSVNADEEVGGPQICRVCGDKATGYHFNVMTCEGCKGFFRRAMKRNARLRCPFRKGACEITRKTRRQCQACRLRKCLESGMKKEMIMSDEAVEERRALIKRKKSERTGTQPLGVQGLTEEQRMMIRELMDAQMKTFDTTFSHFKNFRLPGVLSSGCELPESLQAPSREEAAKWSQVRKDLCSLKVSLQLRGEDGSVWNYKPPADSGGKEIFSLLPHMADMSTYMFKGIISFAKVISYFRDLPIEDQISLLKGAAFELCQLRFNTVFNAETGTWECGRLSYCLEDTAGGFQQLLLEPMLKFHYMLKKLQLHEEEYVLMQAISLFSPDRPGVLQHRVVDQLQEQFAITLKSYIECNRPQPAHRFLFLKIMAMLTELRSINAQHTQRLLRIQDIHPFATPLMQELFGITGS

Row | Compound | Potency | activation
1 | CC(C)c1ccccc1C(C)C | inactive | 
2 | CC(=O)/C=C/C1C(C)=CCCC1(C)C (stereo not given) | inactive | 
3 | CC(C)(C)c1ccc(OCC2CO2)cc1 (stereo not given) | 35.1 µM (active) | 
4 | Cc1cc(C)c(S(=O)(=O)O)cc1N=Nc1cc(S(=O)(=O)O)c2ccccc2c1O | inactive | 
5 | CCOc1ccc(NC(=O)CC(C)=O)cc1 | inactive | 
6 | CCCCCCCCCCCCCCCCCBr |  | 1.46% [at 19 µM] (inactive)
7 | O=C(O)c1cccc(N(Cc2cccnc2)c2ccc(OC(F)F)c(OC(F)F)c2)c1 | 43.3 µM (active) | 
8 | CC(C)(C)C1CCCCC1O (stereo not given) | inactive | 
9 | COc1ccc2[nH]c(S(=O)Cc3ncc(C)c(OC)c3C)nc2n1 (stereo not given) | 18.8 µM (active) | 
10 | CC(O)C1CCCCC1 (stereo not given) | inactive | 
11 | O=C(Nc1ccccc1)OCC(CN1CCCCC1)OC(=O)Nc1ccccc1 (stereo not given) | 2.37 µM (active) | 
12 | O=C(O)Cc1sc(-c2ccccc2)nc1-c1ccc(Cl)cc1 | inactive | 
13 | CCN(CC)C(C)=O | inactive | 
14 | O=C(O)c1cn(C2CC2)c2cc(Cl)c(F)cc2c1=O | inactive | 
15 | O=C(O)/C=C/c1cnc[nH]1 | inactive | 
16 | Oc1ccc(O)c2c(O)cccc12 | inactive | 
17 | NC(N)=N/N=C/c1c(Cl)cccc1Cl | inactive | 
18 | CCCCOC(O)CC (stereo not given) | inactive | 
19 | NC[C@H]1O[C@H](O[C@H]2[C@H](O)[C@@H](O[C@H]3O[C@H](CO)[C@@H](O)[C@H](N)[C@H]3O)[C@H](N)C[C@@H]2N)[C@H](O)[C@@H](O)[C@@H]1O |  | 13.1% [at 8.39 µM] (inactive)
20 | CC(C)CC=O | inactive | 

Row | Compound | Potency | activation
21 | O=S(=O)(O)c1ccc(O)c2ncccc12 | inactive | 
22 | Nc1cnn([C@@H]2O[C@H](CO)[C@@H](O)[C@H]2O)c(=O)n1 | inactive | 
23 | CC[C@@H]1C[C@H](N(Cc2cc(C(F)(F)F)cc(C(F)(F)F)c2)C(C)=O)c2cc(C(F)(F)F)ccc2N1C(=O)OC(C)C | 0.77 µM (active) | 
24 | CC(C)c1ccc2c(C(C)C)cc(C(C)C)c(S(=O)(=O)O)c2c1 | 25.2 µM (active) | 
25 | CC(Cc1cccc(C(F)(F)F)c1)NCCOC(=O)c1ccccc1 (stereo not given) | inactive | 
26 | CC(=O)Nc1ccc(/C=N/NC(N)=S)cc1 | inactive | 
27 | c1ccc(-c2nc[nH]c2-c2ccccc2)cc1 | inactive | 
28 | COCCOCCOCCOCCOC | inactive | 
29 | COCCO | inactive | 
30 | CN1CCN(C2=Nc3cc(Cl)ccc3Nc3ccccc32)CC1 | inactive | 
31 | CCOc1nc2cccc(C(=O)O)c2n1Cc1ccc(-c2ccccc2-c2nn[nH]n2)cc1 | inactive | 
32 | O=C(c1ccccc1)c1ccc2n1CCC2C(=O)O (stereo not given) | inactive | 
33 | C#CCOC(=O)[C@@H](C)Oc1ccc(Oc2ncc(Cl)cc2F)cc1 | inactive | 
34 | CCCCOC(=O)/C=C\C(=O)OCCCC | inactive | 
35 | O=C(O)Cn1c(C(=O)Nc2nc(-c3ccccc3Cl)cs2)cc2ccccc21 | 26.6 µM (active) | 
36 | CC(=O)/C(C)=C/C1C(C)=CCCC1(C)C (stereo not given) | inactive | 
37 | CC(C)(C)c1ccc(S)cc1 | inactive | 
38 | O=C(c1ccc(O)cc1)c1ccc(O)cc1 | 54.5 µM (active) | 
39 | O=[N+]([O-])c1cc[n+]([O-])cc1 | inactive | 
40 | COCCCCCCCCOCCC[Si](C)(O[Si](C)(C)C)O[Si](C)(C)C | 12.2 µM (active) | 
